Drawing on PubChem BioAssay AID1259421 (Broad Institute, 2018), this text covers activity change, negative = inhibition for 25 compounds.

Values joined by “and” are separate entries in the source; they are usually repeats but may differ in a detail not shown here. Identical values can stand only once. In all, about 6,400 compounds went through this assay and about 610 (9.5%) were called active. The sample holds actives, similar compounds and a random draw of the others, so the mix is not that of the screen. Cut-off read from the data, not from the text of the source: active = activity change below about -70%; inconclusive = no clear call, values can overlap the other calls; inactive = above that. Some compounds were tested as several samples or in several runs, with calls that do not always agree.

This assay is described as follows: T. gondii ME49Luc in HeLa cells, luciferase assay, 72 h, no IFN-y (AID 1259421). The settings on record: stronger effect = lower value, concentration not given here.
For `CN(C)[C@@H]1C(=O)C(C(N)=O)C(=O)[C@@]2(O)C(=O)C3C(=O)c4c(O)cccc4[C@](C)(O)[C@H]3C[C@@H]12` (stereo not given in full), the activity change, negative = inhibition was 4.49% (inactive). The figure for `C=CCN1CC[C@]23c4c5ccc(O)c4OC2C(=O)CC[C@@]3(O)[C@H]1C5` (stereo not given in full) is 4.78% (inactive); for `CCN[C@@H](C)Cc1cccc(C(F)(F)F)c1` it is 3.99% (inactive); for `ClC=C(Cl)Cl` it is 8.81% (inactive).

`CCC(CO)(C(=O)OC1CC2CCC(C1)[N+]2(C)C)c1ccccc1` (stereo not given): the activity change, negative = inhibition was 0.204% (inactive). The figure for `Oc1ccc2c3c1OC1[C@@H](O)CC[C@@]4(O)[C@@H](C2)N(CC2CCC2)CC[C@]314` (stereo not given in full) is 3.08% (inactive); for `COc1cc2c(cc1OC)-c1c(oc3c4c(ccc3c1=O)OC(C(C)C)C4)CO2` (stereo not given) it is 16.2% (inactive). The figure for `C[N@@+]1(CC2CC2)CC[C@]23c4c5ccc(O)c4O[C@H]2C(=O)CC[C@]3(O)[C@H]1C5` is -5.91% (inactive); for `c1cc(Cc2cnc[nH]2)ccn1` it is 4.56% (inactive). The figure for `O=C(O)C(Cl)Cl` is 30.7% (inactive); for `C[C@]12CC[C@@H]3c4ccc(OC(=O)N(CCCl)CCCl)cc4CC[C@H]3[C@@H]1CC[C@@H]2OP(=O)(O)O` it is 10.9% (inactive); for `CC(=O)C1CCC2C3CCC4CC(C)(O)CCC4(C)C3CCC12C` (stereo not given) it is 13.6% (inactive).

As to `CC(=O)O[C@H]1C(=O)[C@@]2(C)C([C@H](OC(=O)c3ccccc3)[C@]3(O)C[C@H](O)C(C)=C1C3(C)C)[C@]1(OC(C)=O)CO[C@@H]1C[C@@H]2O` (stereo not given in full), the activity change, negative = inhibition was -56.1% (inactive).

`CC1(C)C(=O)N(c2ccc(C#N)c(C(F)(F)F)c2)C(=O)N1CCCCO`: the activity change, negative = inhibition is 4.23% (inactive). Turning to `CC(C)(C)c1o[nH]c(=O)c1CC(N)C(=O)O` (stereo not given), the activity change, negative = inhibition is -79.9% (active) and 9.91% (inactive).

With `O=C(O[C@H]1CN2CCC1CC2)N(Cc1cc(F)c(F)c(F)c1)c1cccc(F)c1`, the activity change, negative = inhibition is 16.6% (inactive). `CC(N)Cn1ccc2cc(F)c(Cl)cc21` (stereo not given): the activity change, negative = inhibition was 4.63% (inactive). For `CCN(CC)Cc1nccn1-c1ccc([N+](=O)[O-])cc1C(=O)c1ccccc1Cl`, the activity change, negative = inhibition was -2.08% (inactive). As to `CN(C(=O)Cc1ccccc1)C(CN1CCCC1)c1ccccc1` (stereo not given), the activity change, negative = inhibition was 6.5% (inactive). The figure for `C[C@@H]1CN(C2CCC(C#N)(c3ccc(F)cc3)CC2)CC[C@]1(C(=O)O)c1ccccc1` (stereo not given in full) is -7.9% (inactive); for `C[C@H](NC(=O)[C@@H](N)Cc1ccc(O)cc1)C(=O)NCC(=O)N(C)[C@@H](Cc1ccccc1)C(=O)N[C@H](CO)CCS(C)=O` (stereo not given in full) it is 12.9% (inactive); for `CC(C(=O)OC1CC2CCC(C1)N2C)c1ccc(Br)cc1` (stereo not given) it is -1.35% (inactive) and 1.24% (inactive). The figure for `COC1C(O)CC(OC2C(O)CC(OC3C(O)CC(OC4CCC5(C)C(CCC6[C@@H]5CC(O)C5(C)C(C7=CC(=O)OC7)CCC65O)C4)OC3C)OC2C)OC1C` (stereo not given in full) is -82.4% (active); for `CC(C)[C@]1(O)[C@@H](OC(=O)c2ccc[nH]2)[C@@]2(O)[C@@]3(C)C[C@]4(O)O[C@@]5([C@H](O)[C@@H](C)CC[C@]35O)[C@@]2(O)C41C` it is 7.71% (inactive).

Regarding `O=C(CCCN1CCC2(CC1)C(=O)NCN2c1ccccc1)c1ccc(F)cc1`, the activity change, negative = inhibition is 2.21% (inactive) and -33.3% (inactive).
